Experimental data from PubChem BioAssay AID623868 (Vanderbilt High Throughput Screening Facility, 2012).
Among all 2,100 compounds or so, about 760 (36%) were called active. Only a sample is shown. Unmarked numbers belong to inactive results.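 The calls were made as follows: active = thallium-flux fluorescence traces judged by eye to show enhanced or reduced glutamate response, manual score 1 or -1, so both directions (some results past the limit were not filed as active); inactive = the rest, including fluorescent or raised-baseline compounds.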

Assay: thallium influx changes without GIRK channels – cell-based, HEK-293 rmGlu8, no GIRK, thallium flux, counter-screen for GIRK activator project, confirmation (AID 623868);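 also: extra codes mark interference with 3 for fluorescent and 4 for baseline rise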
Conditions: thallium flux fluorescence, at 10 µM, actives lie on both sides, codes: 1 enhancer, -1 blocker, 0 none, thallium stimulus containing EC20 glutamate

SMILES | manual score
N#CC(C#N)=C1C=C2C=C(N3CCCCC3)CCC2CC1 (stereo not given) | 3
Cn1c(SCC(=O)c2cc3ccccc3o2)nnc1-c1ccccc1 | 0
CCCCOC(=S)NC(=O)c1sc2ccccc2c1Cl | 1 (active)
CCCCn1c(SCC(=O)/C(C#N)=C(\C)N)nc2ccccc2c1=O | 1 (active)
Cc1cccc(OCC(O)CN2C(C)(C)CC(O)CC2(C)C)c1 (stereo not given) | 0
CCOc1cc2[nH]c(=S)n(C(C)C)c(=O)c2cc1OCC | 1 (active)
COc1ccccc1C(=O)NNC(=S)NC(=O)c1sc2ccccc2c1Cl | 1 (active)
N[C@@H](Cc1ccccc1)c1nnc(SCc2ccccc2F)o1 | 0
CC(Nc1ccc(Br)cn1)c1cc(Cl)ccc1O (stereo not given) | 0
CCC(C)(C)n1nnnc1C(c1ccccn1)N1CCCCC1 (stereo not given) | 0
CCOC(=O)c1cccc(NC(=O)CSc2nnc(-c3cccnc3)n2C)c1 | -1 (active)
O=C(NC(=S)N1CCCCC1)C12CC3CC(CC(C3)C1)C2 | 1 (active)
CCN1c2ccccc2-c2nc3ccccc3n2C1c1ccco1 (stereo not given) | 0
CC(Oc1ccc2ccccc2c1)C(=O)NNC(=S)NC(=O)c1ccco1 (stereo not given) | 1 (active)
Cc1oc(-c2cccc(Cl)c2)nc1CN1CCC(C(=O)NCc2ccco2)CC1 | 0
CCCCCNC(=O)c1ccc2c(=O)[nH]c3c(C(=O)NCC4CCCO4)sc(=S)n3c2c1 (stereo not given) | -1 (active)
O=C(Nc1nc(=O)c2ccccc2s1)c1ccc(F)cc1 | 1 (active)
COC(=O)c1c(NS(=O)(=O)c2cccs2)sc2c1CCCC2 | 1 (active)
CCCOc1nc2c(c(=O)n(C)c(=O)n2C)n1Cc1cccc2ccccc12 | 0
Cc1ccc(/C=N/Nc2nc(Cl)c(Cl)cc2Cl)s1 | 1 (active)
N#Cc1c(-c2ccco2)nc(SCc2ccc(F)cc2)[nH]c1=O | -1 (active)
O=C(c1ccco1)N1CCN(c2ncnc3scc(-c4cccs4)c23)CC1 | 0

SMILES | manual score
CCOC(=O)C1CCN(C(=O)N(C)C)CC1 | 0
O=C(Nc1nnc(SCc2ccc(F)cc2)s1)C1CC(=O)N(c2ccc3c(c2)OCCO3)C1 (stereo not given) | 0
Oc1oc(-c2cccc3ccccc23)nc1/C=N/c1nccs1 | 1 (active)
CN(C)CCNc1nc2c(c(=O)[nH]c(=O)n2C)n1CCCc1ccccc1 | 0
Clc1cccc(-c2ccc(/C=N/n3cnnc3)o2)c1Cl | 0
CCc1nnc(NS(=O)(=O)c2ccc(NC(=S)NC(=O)c3ccccc3)cc2)s1 | 0
Cc1cc(NC(=O)c2ccco2)ccc1NC(=O)Cc1cccs1 | 0
O=C(Nc1cccc(S(=O)(=O)c2cccc(NC(=O)C3CC3)c2)c1)C1CC1 | 0.5
FC(F)(F)c1cnc(NNC(=S)Nc2ccc(Cl)cc2)c(Cl)c1 | 1 (active)
CCCCN(CCCC)C(=S)NC(=O)C(C)(C)C | 1 (active)
O=C(c1ccccc1)N1CCCc2ccccc21 | 0
Cc1ccc(C)n1-c1ccc(C(=O)NN)cc1 | 0
Cc1csc(SCC(=O)Nc2nc3ccccc3s2)n1 | 0
O=c1c2c(nc3c(-c4cccc(Br)c4)c[nH]n13)CCCC2 | 0
CO/N=C(\Cn1ncc(N2CCCC2)c(Cl)c1=O)c1ccc(Cl)cc1 | 0
CCC1CCCN1Cn1cnc2c([nH]c3ccc(OC)cc32)c1=O (stereo not given) | 0
COc1cccc(-c2cc(C(=O)NC3CCCC3)no2)c1 | 0
CSC1=NSC2=NC(=O)/C(=C/c3coc4ccccc4c3=O)C(=N)N12 | 3
O=C(NCc1ccccc1)C(=O)Nc1nc(C23CC4CC(CC(C4)C2)C3)cs1 | 0
CCOC(=O)c1c(C)[nH]c2c1cc(O)c1ccccc12 | 0
CCOc1cc(/C=N/NC(=O)CNc2cccc(C)c2)ccc1OC(=O)c1ccccc1 | 0
COc1ccc(NC(=S)SC)cc1OC | 0

SMILES | manual score
CCn1c(SCC(N)=O)nc2sc3c(c2c1=O)CCCC3 | 1 (active)
C=CCn1c(SCC(=O)Nc2sccc2C(N)=O)nc2ccc(Cl)cc2c1=O | 1 (active)
CCc1c(O)nc(SCC(=O)Nc2ccc(OC)cc2)n(C2CCCCC2)c1=O | 0
O=C(Nc1nc(-c2ccccn2)cs1)c1ccc(Br)s1 | 1 (active)
O=C(NC(=S)NCCc1ccccc1)c1ccccc1 | 1 (active)
CNC(=S)N/N=C/c1ccc(C(C)C)cc1 | 1 (active)
Cc1ccc(CNC(=O)Cc2csc(Nc3nc(=S)[nH]c4ccccc34)n2)cc1 | 1 (active)
CC(C)CCOP(=O)(c1ccc(N(C)C)cc1)C(O)c1ccccn1 (stereo not given) | 0
CCCOC(=O)NC(CC)COC(=O)Nc1cccc(C)c1C (stereo not given) | 0
CSc1cccc(NC(=O)COc2ccccc2)c1 | 0
S=C(Nc1ccc(Cl)cc1)c1nc2ccccc2[nH]1 | 1 (active)
CN(C=O)CP(=O)(O)CCN1CCCC1=O | 0
O=C1Nc2ccccc2C12OCC1(CO2)COC2(OC1)C(=O)Nc1ccccc12 (stereo not given) | 0
O=C(Nc1ccc(F)cc1)c1cccnc1N1CCOCC1 | 0
O=C(CC(=O)c1ccccc1O)c1ccc(F)cc1 | 1 (active)
COc1ccc(CN2CCNC(=O)C2CC(=O)O)cc1OC (stereo not given) | 0
Cc1ccccc1C(=O)NC(=S)Nc1sc2c(c1C#N)CCCC2 | 0
O=C(COC(=O)C1CC(=O)N(Cc2ccccc2)C1)Nc1ccc2c(c1)OCO2 (stereo not given) | 0
CCn1c(=O)c(C(=O)NCCCO)c(O)c2ccccc21 | 0
Nc1sccc1C(=O)c1ccccc1 | 0
S=C(Nc1cccc(Cl)c1)Nc1ccccc1Oc1ccccc1 | 0
CC(C)(C)c1ccc(C(=O)NC(=S)Nc2nc3c(s2)CCCC3)cc1 | 1 (active)

SMILES | manual score
Cc1cc2[nH]c(=O)c3ccccc3n2n1 | 0
CCOC(=O)c1cccc(-n2c(C)cc(C=O)c2C)c1 | 0
COc1cc(C(=S)N2CCCC2)cc(OC)c1OS(=O)(=O)c1ccc(NC(C)=O)cc1 | -1 (active)
CCNC(=S)Nc1scc(-c2ccccc2)c1C(=O)OCC | 1 (active)
CC1=C(n2nnc3ccccc32)C(c2ccccc2)C(C#N)=C(N)O1 (stereo not given) | 0
CCc1ccc(C(=O)OCC(=O)Nc2cccc(S(=O)(=O)NC3=NCCCCC3)c2)cc1 | 0
O=S(=O)(Cc1ccccc1)N1CCc2ccccc21 | 3
COc1ccc(NC(=O)NC(C)c2ccncc2)cc1OC (stereo not given) | 0
Cc1ccc(CSc2ncnc3c2cnn3-c2ccc(C)cc2)cc1 | 1 (active)
Fc1cccc(C2NN=C(c3ccccc3)S2)c1 (stereo not given) | 1 (active)
CC(C)(C)c1ccc(SCC(N)=O)cc1 | 0
O=C(Nn1cnnc1)c1cc2cc(Br)ccc2oc1=O | 0
CCN(CC)c1ccc2cc(-c3nc4ccccc4[nH]3)c(=O)oc2c1 | 3
O=C(NC(=S)N(CCCCO)C1CCCCC1)c1sc2ccccc2c1Cl | 1 (active)
CC(C)(C)C1CCc2c(C(=O)N/N=C/c3cccs3)csc2C1 (stereo not given) | 0
Cc1ccc(NC2=NC(=S)N(CC#N)C23CCCCC3)cc1 | 1 (active)
S=c1[nH]nc(COc2ccccc2)n1C1CCCCC1 | 1 (active)
CC1CC(C)CN(CCCn2c(=S)[nH]c3ccccc3c2=O)C1 (stereo not given) | 1 (active)
Cc1cc(C)cc(NC(=O)Cn2cc3c(n2)CCCCC3)c1 | 0
COc1ccc(NC(=O)C(=O)NNC(=O)c2cccs2)cc1 | 1 (active)
CC(C)C(=O)Nc1cccc(NC(=O)c2cc3ccccc3o2)c1 | 0
Cc1ccc(Cl)cc1NC(=S)NCc1cccn1C | 0

SMILES | manual score
COc1ccc(NC(=O)C(=O)NNC(=O)c2cccs2)c(OC)c1 | 1 (active)
O=C(NC(=S)Nc1cccc(Cl)c1N1CCCCC1)c1ccco1 | 1 (active)
O=C(NN=C(Cc1ccccc1)Cc1ccccc1)c1ccc(F)cc1 | 0
COCC(C)OC(=O)c1c(N)n(CC(C)C)c2nc3ccccc3nc12 (stereo not given) | 0
Cc1ccccc1OCC(=O)NNC(=S)NC(=O)c1ccco1 | 1 (active)
CCOc1ccc(OCCSc2nc3ccccc3[nH]2)cc1 | 0
COc1ccc(C(=O)NC(=S)N2CCCCC2)cc1 | 1 (active)
O=C(NC(=S)Nc1cccc(Cl)c1N1CCCC1)c1ccc(-c2cccc([N+](=O)[O-])c2)o1 | 0
FC(F)Oc1ccccc1NC(=S)Nc1cccc(Cl)c1Cl | 0.5
Cc1cccc(NC(=O)NC(=S)NC(=O)c2ccccc2)c1 | 1 (active)
Cc1ccccc1C(=O)NNC(=S)NC(=O)COc1ccccc1 | 1 (active)
Cc1ccccc1C(=O)Nc1ccccc1C(=O)N/N=C\c1ccco1 | 1 (active)
CCN1C(=O)/C(=C/c2ccc(C)s2)NC1=S | 0.5
Cc1noc(C)c1CSc1nc2ccccc2c(=O)n1-c1ccc(F)cc1F | 0
CC1CCCN(C(C(=O)Nc2ccc3c(c2)OCO3)c2ccccc2)C1 (stereo not given) | -0.5
CCn1c(SCC(=O)c2cc(C)n(CC3CCCO3)c2C)nc2ccccc21 (stereo not given) | 0
Cc1ccccc1N=Nc1c(C)[nH]n(C(N)=S)c1=O | 1 (active)
COc1cccc(NC(=O)Nc2cccs2)c1 | 0
COc1ccccc1/C=C/C=N\N1CCN(Cc2ccccc2Cl)CC1 | 0
Cc1sc2nc(C3CC3)nc(SCC(=O)N3CC(=O)Nc4ccccc43)c2c1C | 1 (active)
Fc1ccc2nc(Nc3nc4c(F)cccc4s3)sc2c1 | 1 (active)
COc1ccc(C2c3ccc4ccccc4c3Oc3ncn(CCN4CCOCC4)c(=N)c32)cc1 (stereo not given) | 0
